# Experimental data as given in the supplement of paper PMC4466140.
# Key:
# Test in all cases: SPOT peptide array binding signal intensity (averaged, normalized) (arbitrary units (background-subtracted, floor 0; scale differs between SH3 domains)); higher = stronger binding of the SH3 domain to the peptide
# [1] = target: AgAbp1
# Outline: (§1)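 GST-SH3 fusions from four yeast species, purified on glutathione Sepharose, were incubated at 10 μg/ml overnight at 4°C on membranes of synthetic 15-mer peptides in which cysteines were replaced with serines. Binding signal is the normalized, background-subtracted spot intensity averaged over replicates, in domain-specific arbitrary units.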
# [2] = target: AgBbc1
# Outline: as §1
# [3] = target: AgBem1-D1
# Outline: as §1
# [4] = target: AgBzz1-D1
# Outline: as §1
# [5] = target: AgBzz1-D2
# Outline: as §1
# [6] = target: AgCyk3
# Outline: as §1
# [7] = target: AgFus1
# Outline: as §1
# [8] = target: AgHof1
# Outline: as §1
# [9] = target: AgHse1
# Outline: as §1
# [10] = target: AgLsb1
# Outline: as §1
# [11] = target: AgLsb4
# Outline: as §1
# [12] = target: AgMyo5
# Outline: as §1
# [13] = target: AgNbp2
# Outline: as §1
# [14] = target: AgRvs167
# Outline: as §1
# [15] = target: AgSho1
# Outline: as §1
# [16] = target: AgSla1-D1-D2
# Outline: as §1
# [17] = target: AgSla1-D3
# Outline: as §1
# [18] = target: CaAbp1-D1
# Outline: as §1
# [19] = target: CaAbp1-D2
# Outline: as §1
# [20] = target: CaBbc1
# Outline: as §1
# [21] = target: CaBem1-D1
# Outline: as §1
# [22] = target: CaBzz1-D1
# Outline: as §1
# [23] = target: CaBzz1-D2
# Outline: as §1
# [24] = target: CaCyk3
# Outline: as §1
# [25] = target: CaFus1
# Outline: as §1
# [26] = target: CaHof1
# Outline: as §1
# [27] = target: CaHse1
# Outline: as §1
# [28] = target: CaLsb1
# Outline: as §1
# [29] = target: CaLsb4
# Outline: as §1
# [30] = target: CaMyo5
# Outline: as §1
# [31] = target: CaNbp2
# Outline: as §1
# [32] = target: CaRvs167
# Outline: as §1
# [33] = target: CaRvs167-3
# Outline: as §1
# [34] = target: CaSho1
# Outline: as §1
# [35] = target: CaSla1-D1-D2
# Outline: as §1
# [36] = target: CaSla1-D3
# Outline: as §1
# [37] = target: ScAbp1
# Outline: as §1
# [38] = target: ScBbc1
# Outline: as §1
# [39] = target: ScBem1-D1
# Outline: as §1
# [40] = target: ScBzz1-D1
# Outline: as §1
# [41] = target: ScBzz1-D2
# Outline: as §1
# [42] = target: ScCyk3
# Outline: as §1
# [43] = target: ScFus1
# Outline: as §1
# [44] = target: ScHof1
# Outline: as §1
# [45] = target: ScHse1
# Outline: as §1
# [46] = target: ScLsb1
# Outline: as §1
# [47] = target: ScLsb2
# Outline: as §1
# [48] = target: ScLsb3
# Outline: as §1
# [49] = target: ScLsb4
# Outline: as §1
# [50] = target: ScMyo3
# Outline: as §1
# [51] = target: ScMyo5
# Outline: as §1
# [52] = target: ScNbp2
# Outline: as §1
# [53] = target: ScPex13
# Outline: as §1
# [54] = target: ScRvs167
# Outline: as §1
# [55] = target: ScSho1
# Outline: as §1
# [56] = target: ScSla1-D1-D2
# Outline: as §1
# [57] = target: ScSla1-D3
# Outline: as §1
# [58] = target: SpAbp1-D1
# Outline: as §1
# [59] = target: SpBbc1
# Outline: as §1
# [60] = target: SpBzz1-D1
# Outline: as §1
# [61] = target: SpBzz1-D2
# Outline: as §1
# [62] = target: SpCyk3
# Outline: as §1
# [63] = target: SpHof1
# Outline: as §1
# [64] = target: SpHof1-2
# Outline: as §1
# [65] = target: SpHof1-3
# Outline: as §1
# [66] = target: SpHse1
# Outline: as §1
# [67] = target: SpLsb1
# Outline: as §1
# [68] = target: SpLsb4
# Outline: as §1
# [69] = target: SpMyo1
# Outline: as §1
# [70] = target: SpNbp2
# Outline: as §1
# [71] = target: SpPex13
# Outline: as §1
# [72] = target: SpRvs167
# Outline: as §1
# [73] = target: SpSla1-D1-D2
# Outline: as §1
# [74] = target: SpSla1-D3
# Outline: as §1
binder,measurement,setting,value
IVNKPLPPLPVAGSS,SPOT peptide array binding signal intensity,[1],177
same,SPOT peptide array binding signal intensity,[2],≤ 0
same,SPOT peptide array binding signal intensity,[3],5.5
same,SPOT peptide array binding signal intensity,[4],30
same,SPOT peptide array binding signal intensity,[5],17.5
same,SPOT peptide array binding signal intensity,[6],≤ 0
same,SPOT peptide array binding signal intensity,[7],1.5
same,SPOT peptide array binding signal intensity,[8],748
same,SPOT peptide array binding signal intensity,[9],17.5
same,SPOT peptide array binding signal intensity,[10],≤ 0
same,SPOT peptide array binding signal intensity,[11],7.5
same,SPOT peptide array binding signal intensity,[12],≤ 0
same,SPOT peptide array binding signal intensity,[13],≤ 0
same,SPOT peptide array binding signal intensity,[14],2.33
same,SPOT peptide array binding signal intensity,[15],6850
same,SPOT peptide array binding signal intensity,[16],1
same,SPOT peptide array binding signal intensity,[17],≤ 0
same,SPOT peptide array binding signal intensity,[18],21.5
same,SPOT peptide array binding signal intensity,[19],48
same,SPOT peptide array binding signal intensity,[20],≤ 0
same,SPOT peptide array binding signal intensity,[21],≤ 0
same,SPOT peptide array binding signal intensity,[22],459
same,SPOT peptide array binding signal intensity,[23],≤ 0
same,SPOT peptide array binding signal intensity,[24],0.5
same,SPOT peptide array binding signal intensity,[25],232
same,SPOT peptide array binding signal intensity,[26],55.2
same,SPOT peptide array binding signal intensity,[27],1300
same,SPOT peptide array binding signal intensity,[28],≤ 0
same,SPOT peptide array binding signal intensity,[29],≤ 0
same,SPOT peptide array binding signal intensity,[30],≤ 0
RRGPAPPPPPRASRP,SPOT peptide array binding signal intensity,[1],181
same,SPOT peptide array binding signal intensity,[2],646
same,SPOT peptide array binding signal intensity,[3],410
same,SPOT peptide array binding signal intensity,[4],582
same,SPOT peptide array binding signal intensity,[5],164
same,SPOT peptide array binding signal intensity,[6],2
same,SPOT peptide array binding signal intensity,[7],23
same,SPOT peptide array binding signal intensity,[8],63.8
same,SPOT peptide array binding signal intensity,[9],32.5
same,SPOT peptide array binding signal intensity,[10],80.2
same,SPOT peptide array binding signal intensity,[11],485
same,SPOT peptide array binding signal intensity,[12],89
same,SPOT peptide array binding signal intensity,[13],205
same,SPOT peptide array binding signal intensity,[14],339
same,SPOT peptide array binding signal intensity,[15],13
same,SPOT peptide array binding signal intensity,[16],21
same,SPOT peptide array binding signal intensity,[17],14
same,SPOT peptide array binding signal intensity,[18],1290
same,SPOT peptide array binding signal intensity,[19],281
same,SPOT peptide array binding signal intensity,[20],1160
same,SPOT peptide array binding signal intensity,[21],1890
same,SPOT peptide array binding signal intensity,[22],3450
same,SPOT peptide array binding signal intensity,[23],2600
same,SPOT peptide array binding signal intensity,[24],216
same,SPOT peptide array binding signal intensity,[25],124
same,SPOT peptide array binding signal intensity,[26],6.5
same,SPOT peptide array binding signal intensity,[27],6.75
same,SPOT peptide array binding signal intensity,[28],0.75
same,SPOT peptide array binding signal intensity,[29],1000
same,SPOT peptide array binding signal intensity,[30],9
same,SPOT peptide array binding signal intensity,[31],209
same,SPOT peptide array binding signal intensity,[32],805
same,SPOT peptide array binding signal intensity,[33],11
same,SPOT peptide array binding signal intensity,[34],18.5
same,SPOT peptide array binding signal intensity,[35],2130
same,SPOT peptide array binding signal intensity,[36],143
same,SPOT peptide array binding signal intensity,[37],272
same,SPOT peptide array binding signal intensity,[38],150
same,SPOT peptide array binding signal intensity,[39],6
same,SPOT peptide array binding signal intensity,[40],457
same,SPOT peptide array binding signal intensity,[41],68.5
same,SPOT peptide array binding signal intensity,[42],16
same,SPOT peptide array binding signal intensity,[43],12.5
same,SPOT peptide array binding signal intensity,[44],12.2
same,SPOT peptide array binding signal intensity,[45],28.5
same,SPOT peptide array binding signal intensity,[46],132
same,SPOT peptide array binding signal intensity,[47],54
same,SPOT peptide array binding signal intensity,[48],1380
same,SPOT peptide array binding signal intensity,[49],892
same,SPOT peptide array binding signal intensity,[50],160
same,SPOT peptide array binding signal intensity,[51],279
same,SPOT peptide array binding signal intensity,[52],158
same,SPOT peptide array binding signal intensity,[53],1150
same,SPOT peptide array binding signal intensity,[54],2010
same,SPOT peptide array binding signal intensity,[55],668
same,SPOT peptide array binding signal intensity,[56],4710
same,SPOT peptide array binding signal intensity,[57],8.25
same,SPOT peptide array binding signal intensity,[58],726
same,SPOT peptide array binding signal intensity,[59],24
same,SPOT peptide array binding signal intensity,[60],1820
same,SPOT peptide array binding signal intensity,[61],340
same,SPOT peptide array binding signal intensity,[62],13
same,SPOT peptide array binding signal intensity,[63],52
same,SPOT peptide array binding signal intensity,[64],27.8
same,SPOT peptide array binding signal intensity,[65],420
same,SPOT peptide array binding signal intensity,[66],37.8
same,SPOT peptide array binding signal intensity,[67],107
same,SPOT peptide array binding signal intensity,[68],1730
same,SPOT peptide array binding signal intensity,[69],391
same,SPOT peptide array binding signal intensity,[70],15.5
same,SPOT peptide array binding signal intensity,[71],2
same,SPOT peptide array binding signal intensity,[72],2270
same,SPOT peptide array binding signal intensity,[73],571
same,SPOT peptide array binding signal intensity,[74],≤ 0
